What all share (assay): yeast three-hybrid, YBZ-1, SC-Leu-His + 0.5 mM 3-AT, 4 days
What all share (conditions): tags: N-Gal4 AD-HA kept; label: inside an RPR1-promoter hybrid RNA with tandem MS2 sites; ssRNA

Assay [1] addresses PUM1 PUF domain R4-SNI (Homo sapiens, UniProt Q14671 828-1176, N971S;H972N;Q975I). The essentials:
(§1)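 The interaction score is the log change in variant frequency from input to selection. Scores were computed in log2 with a pseudocount of 1 for absent variants, using Illumina sequencing of PCR-amplified repeat regions. The input came from four days on SC-Leu and the selection from four days on SC-Leu-His + 0.5 mM 3-AT. The cells were strain YBZ-1 (LexA–MS2 coat fusion, HIS3 reporter) co-expressing Pumilio-1 PUF domain libraries and matching RNA elements from a centromeric plasmid.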

Assay [2] deals with PUM1 PUF domain R4-SPY (Homo sapiens, UniProt Q14671 828-1176, N971S;H972P;Q975Y). The essentials: as §1
In assay [3] the target is PUM1 PUF domain R5-HCR (Homo sapiens, UniProt Q14671 828-1176, C1007H;R1008C;Q1011R). The method, boiled down:
as §1

Assay [4] deals with PUM1 PUF domain R5-MYG (Homo sapiens, UniProt Q14671 828-1176, C1007M;R1008Y;Q1011G). The method, boiled down: as §1
Assay [5] concerns the target PUM1 PUF domain R5-QRD (Homo sapiens, UniProt Q14671 828-1176, C1007Q;Q1011D). The essentials:
as §1

Assay [6] addresses PUM1 PUF domain R5-LFR (Homo sapiens, UniProt Q14671 828-1176, C1007L;R1008F;Q1011R). The essentials: as §1
Assay [7] addresses T1, PUM1 PUF domain R6-CFK (Homo sapiens, UniProt Q14671 828-1176, N1043C;Y1044F;Q1047K).
T1 sequence: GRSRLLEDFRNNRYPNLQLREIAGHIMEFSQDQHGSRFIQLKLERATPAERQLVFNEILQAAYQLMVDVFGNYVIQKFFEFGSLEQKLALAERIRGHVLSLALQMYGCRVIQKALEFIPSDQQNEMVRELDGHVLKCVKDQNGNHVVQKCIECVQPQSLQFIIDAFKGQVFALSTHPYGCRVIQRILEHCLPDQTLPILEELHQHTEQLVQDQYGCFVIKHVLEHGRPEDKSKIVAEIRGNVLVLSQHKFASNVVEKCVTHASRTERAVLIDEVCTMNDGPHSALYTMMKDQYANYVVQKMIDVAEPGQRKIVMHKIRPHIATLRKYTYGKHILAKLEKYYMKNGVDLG
The essentials:
as §1

Assay [8] has as its target PUM1 PUF domain R4-ALC (Homo sapiens, UniProt Q14671 828-1176, N971A;H972L;Q975C). The method, boiled down: as §1
Assay [9] deals with PUM1 PUF domain R3-VRL (Homo sapiens, UniProt Q14671 828-1176, C935V;Q939L). The method, boiled down:
as §1

For assay [10], the target named is T2, PUM1 PUF domain R6-QWS (Homo sapiens, UniProt Q14671 828-1176, N1043Q;Y1044W;Q1047S).
T2 sequence: T1 sequence with C216Q, F217W, K220S
The method, boiled down: as §1

In assay [11] the target is PUM1 PUF domain R4-YRC (Homo sapiens, UniProt Q14671 828-1176, N971Y;H972R;Q975C). The method, boiled down:
as §1

Assay [12] addresses PUM1 PUF domain R4-SIG (Homo sapiens, UniProt Q14671 828-1176, N971S;H972I;Q975G). The method, boiled down:
as §1

Assay [13] concerns the target PUM1 PUF domain R3-RSG (Homo sapiens, UniProt Q14671 828-1176, C935R;R936S;Q939G). The method, boiled down:
as §1

Assay [14] deals with PUM1 PUF domain R3-RDK (Homo sapiens, UniProt Q14671 828-1176, C935R;R936D;Q939K). The essentials:
as §1

For assay [15], the target named is PUM1 PUF domain R3-HRR (Homo sapiens, UniProt Q14671 828-1176, C935H;Q939R). The method, boiled down:
as §1

Assay [16] concerns the target T3, PUM1 PUF domain R6-TFQ (Homo sapiens, UniProt Q14671 828-1176, N1043T;Y1044F).
T3 sequence: T1 sequence with C216T, K220Q
The method, boiled down: as §1

The target of assay [17] is PUM1 PUF domain R2-DWL (Homo sapiens, UniProt Q14671 828-1176, N899D;Y900W;Q903L). The method, boiled down: as §1
Assay [18] deals with PUM1 PUF domain R7-CHP (Homo sapiens, UniProt Q14671 828-1176, S1079C;N1080H;E1083P). The essentials:
as §1

This note sets out measurements from article PMC8384837, “Expanding the binding specificity for RNA recognition by a PUF domain”.

Positions count from the first letter of the chain named.

Turning to “GGCUAGAACUAGUGGAUCCCCCGGCGCCCGGCGGCUCGAGCCCGGGUAAGUGUACAUAGUCUGCAUGCCGCCGGGCGCCAUGCCUGCAGGUCGACUCUAGAAAACAUG”, the binding signal in assay [1] was 2.5 log2 enrichment (interaction score).
On to “GGCUAGAACUAGUGGAUCCCCCGGCGCCCGGCGGCUCGAGCCCGGGUAAGUGUAUAUAGUCUGCAUGCCGCCGGGCGCCAUGCCUGCAGGUCGACUCUAGAAAACAUG”, for which the figures for the binding signal in [1] and in assay [2] were 3.45 log2 enrichment (interaction score) and 1.88 log2 enrichment (interaction score), respectively.
With “GGCUAGAACUAGUGGAUCCCCCGGCGCCCGGCGGCUCGAGCCCGGGUAAGUGUCAAUAGUCUGCAUGCCGCCGGGCGCCAUGCCUGCAGGUCGACUCUAGAAAACAUG”, the binding signal in assay [3] is 2.3 log2 enrichment (interaction score).
For the sequence “GGCUAGAACUAGUGGAUCCCCCGGCGCCCGGCGGCUCGAGCCCGGGUAAGUGUUAAUAGUCUGCAUGCCGCCGGGCGCCAUGCCUGCAGGUCGACUCUAGAAAACAUG”, the binding signal is 2.43 log2 enrichment (interaction score) in assay [3] and 3.99 log2 enrichment (interaction score) in assay [4].
Consider “GGCUAGAACUAGUGGAUCCCCCGGCGCCCGGCGGCUCGAGCCCGGGUAAGUGUGAAUAGUCUGCAUGCCGCCGGGCGCCAUGCCUGCAGGUCGACUCUAGAAAACAUG”, for which, in assay [5], the binding signal is 5.16 log2 enrichment (interaction score).
Consider “GGCUAGAACUAGUGGAUCCCCCGGCGCCCGGCGGCUCGAGCCCGGGUAAGUGUAAAUAGUCUGCAUGCCGCCGGGCGCCAUGCCUGCAGGUCGACUCUAGAAAACAUG”, for which the binding signal in [6] is 2.2 log2 enrichment (interaction score); in [7], 3.27 log2 enrichment (interaction score); in assay [8] it was 3.15 log2 enrichment (interaction score); in assay [2] it was 3.88 log2 enrichment (interaction score); in assay [9], 3.56 log2 enrichment (interaction score); in assay [10], 3.91 log2 enrichment (interaction score). In addition, the binding signal in assay [4] is 1.26 log2 enrichment (interaction score); in assay [11], 4.13 log2 enrichment (interaction score); in assay [12] it was 3.64 log2 enrichment (interaction score).
Consider “GGCUAGAACUAGUGGAUCCCCCGGCGCCCGGCGGCUCGAGCCCGGGUAAGUGUAAUUAGUCUGCAUGCCGCCGGGCGCCAUGCCUGCAGGUCGACUCUAGAAAACAUG”, for which the binding signal is 3.59 log2 enrichment (interaction score) in [13], 2.64 log2 enrichment (interaction score) in [14] and 0.15 log2 enrichment (interaction score) in [15].
Turning to “GGCUAGAACUAGUGGAUCCCCCGGCGCCCGGCGGCUCGAGCCCGGGUAAGUGUAAGUAGUCUGCAUGCCGCCGGGCGCCAUGCCUGCAGGUCGACUCUAGAAAACAUG”, the values for the binding signal in [13] and in assay [15] were 1.02 log2 enrichment (interaction score) and 2.66 log2 enrichment (interaction score), respectively.
Take “GGCUAGAACUAGUGGAUCCCCCGGCGCCCGGCGGCUCGAGCCCGGGUAAGUGAAAAUAGUCUGCAUGCCGCCGGGCGCCAUGCCUGCAGGUCGACUCUAGAAAACAUG”: in assay [16], the binding signal was 6.64 log2 enrichment (interaction score).
“GGCUAGAACUAGUGGAUCCCCCGGCGCCCGGCGGCUCGAGCCCGGGUAAGUGUAAAAAGUCUGCAUGCCGCCGGGCGCCAUGCCUGCAGGUCGACUCUAGAAAACAUG”: the binding signal in assay [17] was 6.44 log2 enrichment (interaction score).
With “GGCUAGAACUAGUGGAUCCCCCGGCGCCCGGCGGCUCGAGCCCGGGUAAGUGGAAAUAGUCUGCAUGCCGCCGGGCGCCAUGCCUGCAGGUCGACUCUAGAAAACAUG”, the binding signal in assay [10] was 3.82 log2 enrichment (interaction score).
Turning to “GGCUAGAACUAGUGGAUCCCCCGGCGCCCGGCGGCUCGAGCCCGGGUAAGUCUAAAUAGUCUGCAUGCCGCCGGGCGCCAUGCCUGCAGGUCGACUCUAGAAAACAUG”, in assay [18], the binding signal was 2.32 log2 enrichment (interaction score).
